In PubChem BioAssay (NCI):
Compounds without any hit were thinned out: in the full panel of roughly 79,000, 15% have a hit. Activity calls are given as the source filed them. Cut-off read from the data, not from the text of the source: active = growth inhibition above about 70%; inactive = the rest.

Assays:
[1] = NCI Yeast Anticancer Drug Screen. Data for the rad52 strain (AID 147);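 note: 0% = growth of vehicle-treated control cultures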; details: S. cerevisiae rad52 mutant growth inhibition, hits give high values
Summary of the method: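 Measured: yeast growth inhibition. System: strain with a defined DNA damage repair alteration. Reference: vehicle-treated control cultures.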

[2] = NCI Yeast Anticancer Drug Screen. Data for the wt1 strain (AID 149);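 note: 0% = growth of vehicle-treated wt1 cultures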; details: S. cerevisiae wt1 strain (SPY 50644) growth inhibition, hits give high values
Summary of the method: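 Yeast wt1 strain exposed to compounds; growth inhibition measured relative to vehicle-treated controls.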

[3] = NCI Yeast Anticancer Drug Screen. Data for the mgt1 strain (AID 153); details: S. cerevisiae mgt1 mutant growth inhibition, hits give high values
Summary of the method: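 After exposure of the mgt1 yeast mutant to compound, growth was measured and reported as inhibition compared with vehicle controls.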

[4] = NCI Yeast Anticancer Drug Screen. Data for the rad50 strain (AID 155);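 note: 0% = growth of vehicle-only cultures of the same strain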; details: S. cerevisiae rad50 strain growth inhibition, hits give high values
Summary of the method: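 Yeast carrying a defined DNA repair defect were exposed to test compounds, and growth was compared with vehicle-treated controls to give percent inhibition.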

[5] = NCI Yeast Anticancer Drug Screen. Data for the mec2-1 strain (AID 157); details: S. cerevisiae mec2-1 strain, hits give high values
Summary of the method: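 Test agents were screened against the mec2-1 yeast strain, with defined DNA repair or cell cycle alteration. Growth was scored as inhibition against vehicle-only controls.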

[6] = NCI Yeast Anticancer Drug Screen. Data for the sgs1 mgt1 strain (AID 161);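 note: 0% = growth of cultures given vehicle only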; details: S. cerevisiae sgs1 mgt1 strain, hits give high values
Summary of the method: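 Inhibition of yeast growth, normalised to vehicle-treated controls, is reported for a strain bearing genetic alterations in DNA damage repair.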

[7] = NCI Yeast Anticancer Drug Screen. Data for the CLN2oe strain (AID 163);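 note: 0% = growth of vehicle-only control cultures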; details: S. cerevisiae CLN2oe strain, hits give high values
Summary of the method: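 Here, growth inhibition in a cell-cycle-altered yeast strain after compound exposure was quantified against vehicle control growth.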

[8] = NCI Yeast Anticancer Drug Screen. Data for the cln2 rad14 strain (AID 165);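 note: 0% = growth equal to vehicle treated cultures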; details: S. cerevisiae cln2 rad14 strain, hits give high values
Summary of the method: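 Growth of compound-exposed yeast (cln2 rad14 genotype) measured and expressed as inhibition relative to vehicle.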

[9] = NCI Yeast Anticancer Drug Screen. Data for the bub3 strain (AID 167); details: S. cerevisiae bub3 mutant strain, hits give high values
Summary of the method: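 Compounds were applied to a genetically altered yeast strain carrying a cell-cycle control defect. Growth inhibition was scored against vehicle-treated controls.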

[10] = NCI Yeast Anticancer Drug Screen. Data for the wt2 strain (AID 169);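 note: 0% = growth of vehicle-treated yeast cultures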; details: S. cerevisiae wt2 strain growth inhibition, hits give high values
Summary of the method: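 Genetically defined yeast strains from a DNA-repair/cell-cycle panel were used. Compound-exposed yeast growth was measured, and the inhibition was calculated relative to vehicle treatment.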

[11] = NCI Yeast Anticancer Drug Screen. Data for the mlh1 strain (AID 171);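 note: 0% = growth of vehicle-treated control cultures of the same strain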; details: S. cerevisiae mlh1 strain growth inhibition, hits give high values
Summary of the method: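 Here the genetically defined yeast mutant is grown with each compound, and the extent to which its growth falls below that of vehicle-exposed cells is reported.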

[12] = NCI Yeast Anticancer Drug Screen. Data for the sgs1 strain (AID 173);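 note: 0% = growth of vehicle-only control cultures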; details: S. cerevisiae sgs1 mutant, hits give high values
Summary of the method: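 Relative growth inhibition, referenced to vehicle, was determined in a yeast strain with a defined alteration affecting DNA damage repair or cell cycle control after compound exposure.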

[13] = NCI Yeast Anticancer Drug Screen. Data for the mlh1 rad18 strain (AID 175); details: S. cerevisiae mlh1 rad18 strain growth inhibition, hits give high values
Summary of the method: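 In this whole-cell yeast screen, a strain with altered DNA damage repair is challenged with compound, and its growth is measured against matched vehicle-treated controls.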

[14] = NCI Yeast Anticancer Drug Screen. Data for the rad18 strain (AID 177); details: S. cerevisiae rad18 mutant growth inhibition, hits give high values
Summary of the method: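 Screen uses a yeast strain with a defined lesion in DNA damage repair; compound effect is read as loss of growth compared to untreated vehicle cultures.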

[15] = NCI Yeast Anticancer Drug Screen. Data for the rad14 strain (AID 159);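 note: 0% = growth of vehicle-treated control cultures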; details: S. cerevisiae rad14 strain growth inhibition, hits give high values
Summary of the method: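 Yeast cells carrying a defined DNA-repair defect were exposed to compounds, and growth inhibition was calculated relative to vehicle-treated control cultures.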

[16] = at 5.0 µM (retest, dose inferred, filed as 0.5)
[17] = at 50.0 µM (retest, dose inferred, filed as 5.0)

Measured: growth inhibition

CC(=O)Oc1ccc2c(c1)Cc1cc(N3C(=O)C=CC3=O)ccc1-2
active: [1]; at 11.0 µM 73% | [1]; at 33.0 µM 96% | [1]; at 100.0 µM 95% | [2]; at 33.0 µM 93% | [2]; at 100.0 µM 97% | [3]; at 33.0 µM 98% | [3]; at 100.0 µM 95% | [4]; at 11.0 µM 83% | [4]; at 33.0 µM 96% | [4]; [17] 99% | [4]; at 100.0 µM 93% | [5]; at 11.0 µM 72% | [5]; at 33.0 µM 97% | [5]; [17] 99% | [5]; at 100.0 µM 97% | [6]; [17] 99% | [7]; at 33.0 µM 92% | [7]; at 100.0 µM 96% | [8]; [17] 98% | [9]; at 33.0 µM 94% | [9]; [17] 98% | [9]; at 100.0 µM 97% | [10]; at 33.0 µM 98% | [10]; at 100.0 µM 96% | [11]; at 11.0 µM 74% | [11]; at 33.0 µM 98% | [11]; at 100.0 µM 97% | [12]; at 11.0 µM 79% | [12]; at 33.0 µM 98% | [12]; at 100.0 µM 97% | [13]; [17] 98% | [14]; at 11.0 µM 85% | [14]; at 33.0 µM 96% | [14]; at 100.0 µM 95%
inactive: [1]; at 1.2 µM 10% | [1]; at 3.7 µM 29% | [2]; at 1.2 µM 1% | [2]; at 3.7 µM 12% | [2]; at 11.0 µM 35% | [3]; at 1.2 µM 7% | [3]; at 3.7 µM 19% | [3]; at 11.0 µM 58% | [4]; at 1.2 µM 7% | [4]; at 3.7 µM 32% | [4]; [16] 27% | [4]; at 50.0 µM 46.1% | [5]; at 1.2 µM 15% | [5]; at 3.7 µM 30% | [5]; [16] 44% | [5]; at 50.0 µM 47.7% | [6]; [16] 17% | [6]; at 50.0 µM 58.2% | [7]; at 1.2 µM 1% | [7]; at 3.7 µM 12% | [7]; at 11.0 µM 35% | [8]; [16] 7% | [8]; at 50.0 µM 24.2% | [9]; at 1.2 µM -9% | [9]; at 3.7 µM 1% | [9]; [16] 8% | [9]; at 11.0 µM 37% | [9]; at 50.0 µM 48.6% | [10]; at 1.2 µM 1% | [10]; at 3.7 µM 15% | [10]; at 11.0 µM 46% | [11]; at 1.2 µM 13% | [11]; at 3.7 µM 24% | [12]; at 1.2 µM 16% | [12]; at 3.7 µM 33% | [13]; [16] 67% | [13]; at 50.0 µM 40.6% | [14]; at 1.2 µM 10% | [14]; at 3.7 µM 30%

COc1cc([C@@H]2c3cc4c(cc3[C@@H](NC(=O)NO)[C@H]3COC(=O)[C@H]23)OCO4)cc(OC)c1O
inactive: [1]; at 1.2 µM -2% | [1]; at 3.7 µM 2% | [1]; at 11.0 µM 10% | [1]; at 33.0 µM 48% | [2]; at 1.2 µM -3% | [2]; at 3.7 µM -2% | [2]; at 11.0 µM 1% | [2]; at 33.0 µM -1% | [2]; at 100.0 µM 4% | [3]; at 1.2 µM -5% | [3]; at 3.7 µM -3% | [3]; at 11.0 µM -2% | [3]; at 33.0 µM 14% | [3]; at 100.0 µM 4% | [4]; at 1.2 µM 0% | [4]; at 3.7 µM 1% | [4]; [16] 13% | [4]; at 11.0 µM 10% | [4]; at 33.0 µM 47% | [5]; at 1.2 µM -1% | [5]; at 3.7 µM 1% | [5]; [16] 7% | [5]; at 11.0 µM 0% | [5]; at 33.0 µM 1% | [5]; [17] -13% | [5]; at 50.0 µM -12.1% | [5]; at 100.0 µM 17% | [15]; at 1.2 µM -4% | [15]; at 3.7 µM -4% | [15]; at 11.0 µM -6% | [15]; at 33.0 µM -2% | [15]; at 100.0 µM 8% | [6]; [16] -2% | [6]; [17] 2% | [6]; at 50.0 µM -3.9% | [7]; at 1.2 µM -2% | [7]; at 3.7 µM -7% | [7]; at 11.0 µM -1% | [7]; at 33.0 µM -12% | [7]; at 100.0 µM 0% | [8]; [16] 6% | [8]; [17] 9% | [8]; at 50.0 µM 1.4% | [9]; at 1.2 µM -3% | [9]; at 3.7 µM -3% | [9]; [16] 3% | [9]; at 11.0 µM -2% | [9]; at 33.0 µM -4% | [9]; [17] -13% | [9]; at 50.0 µM -5.95% | [9]; at 100.0 µM -3% | [10]; at 1.2 µM 0% | [10]; at 3.7 µM 0% | [10]; at 11.0 µM 3% | [10]; at 33.0 µM 2% | [10]; at 100.0 µM 5% | [11]; at 1.2 µM 0% | [11]; at 3.7 µM -2% | [11]; at 11.0 µM 1% | [11]; at 33.0 µM 2% | [11]; at 100.0 µM 7% | [12]; at 1.2 µM -1% | [12]; at 3.7 µM 1% | [12]; at 11.0 µM 3% | [12]; at 33.0 µM 3% | [12]; at 100.0 µM 12% | [13]; [16] 5% | [13]; [17] -14% | [13]; at 50.0 µM 12.7% | [14]; at 1.2 µM -2% | [14]; at 3.7 µM -1% | [14]; at 11.0 µM 17% | [14]; at 33.0 µM -1% | [14]; at 100.0 µM 8%
active: [1]; at 100.0 µM 88% | [4]; [17] 79% | [4]; at 50.0 µM 71.5% | [4]; at 100.0 µM 86%
